# An excerpt weighted towards active compounds, which were near 4.1% of everything screened.
# CHT allo act: allosteric activators of human choline transporter CHT. Q9GZV3. CHT-expressing cells, membrane potential dye, choline EC20; stronger effect = higher value; LV-AA mutant CHT in HEK293 cells. B-score at 10 µM. 0.49% of 310,000 active. AID 488977;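 active = initial fluorescence not abnormally high and integrated response B-score, plate-corrected, over 3 SD above library mean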
# Target sequence (Q9GZV3 whole entry, looked up): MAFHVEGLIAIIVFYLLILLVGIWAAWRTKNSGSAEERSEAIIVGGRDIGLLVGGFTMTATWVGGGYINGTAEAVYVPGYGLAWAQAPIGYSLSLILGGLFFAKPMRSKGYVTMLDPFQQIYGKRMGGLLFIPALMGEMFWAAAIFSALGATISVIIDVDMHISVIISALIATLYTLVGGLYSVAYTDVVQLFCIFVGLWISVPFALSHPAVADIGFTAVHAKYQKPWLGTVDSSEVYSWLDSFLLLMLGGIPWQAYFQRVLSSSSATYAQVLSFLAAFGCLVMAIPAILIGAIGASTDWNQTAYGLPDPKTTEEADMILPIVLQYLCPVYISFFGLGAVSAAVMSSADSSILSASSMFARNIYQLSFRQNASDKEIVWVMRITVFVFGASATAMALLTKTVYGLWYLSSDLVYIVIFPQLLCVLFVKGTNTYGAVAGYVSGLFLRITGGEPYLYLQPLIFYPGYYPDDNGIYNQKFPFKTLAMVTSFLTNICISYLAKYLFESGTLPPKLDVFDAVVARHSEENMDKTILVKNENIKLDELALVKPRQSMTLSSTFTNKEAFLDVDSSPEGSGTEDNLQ
# CHT block: inhibits the human high affinity choline transporter; CHT-expressing cells, membrane potential dye, choline response; stronger effect = lower value; AID 488975; B-score at 10 µM; 0.86% of 310,000 active;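 active = B-score over 3 SD under the library average, and starting fluorescence ratio not unusually high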;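 also: choline stimulus applied at its EC90 after an EC20 pre-addition; B-score computed on integrated fluorescence ratio after choline addition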
# MEKK3 PB1 HTS: raises or lowers MEK5 binding to the human MEKK3 PB1 domain. Q99759. bead-based flow cytometry, Alexa488-MEK5 binding to MEKK3; actives lie on both sides; 0 = blocked by unlabeled MEK5, 100 = vehicle. binding response (% of control), % at 10 µM. 1.4% of 290,000 active. AID 1529;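 active = binding response more than 3 SD above or below the average of its plate-row segment, actives on both sides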;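 also: Alexa488 bead fluorescence after subtracting the streptavidin-only scavenger bead signal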
# Mot1-301 SUMO: blocks SUMOylation pathway, rescuing yeast Mot1-301 growth; S. cerevisiae Mot1-301 growth rescue, ATP luminescence, 38.5C; percent above DMSO median, 100 means doubled; growth rescue, % at 18.8 µM; 1% of 320,000 active; AID 2716;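 active = every valid replicate shows activation above 250% relative to neutral control wells; inactive = the rest, any valid replicate at or below 250%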
# MEKK2 WT-MEK5: raises or lowers MEK5 binding to wildtype human MEKK2 PB1 domain; AID 1531; bead flow cytometry, Alexa488-MEK5 binding to MEKK2 WT; actives lie on both sides; binding response (% of control), % at 10 µM; 1.1% of 290,000 active; in the data active = binding response below about 67% or above about 130%
# MEKK2mut PB1 HTS: signal of MEK5 binding to mutant human MEKK2 PB1 domain; AID 1530; percent response, % at 10 µM; bead flow cytometry, Alexa488-MEK5 binding to MEKK2 mutant; 0.35% of 290,000 active; in the data active = percent response above about 24%, passing the limit was not always enough
# Yeast Mot1 SUMO: inhibits SUMO pathway, affecting Mot1-301 yeast growth; S. cerevisiae Mot1-301 galactose growth, ATP luminescence, 24 h; -100 = growth of slx-deleted rescue strain; shares compounds with Mot1-301 SUMO; 2,300 tested, under 10 active; AID 493004; growth activity, percent, % at 42 µM;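 active = Signal drops as the depositor expects, and the fitted half-maximal dose is no more than ten times the top valid tested dose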;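 also: more negative values mean stronger growth rescue toward the control strain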
# A number is an active result; i = inactive; nt = not tested or not shown; + = active, no number.
SMILES,CHT allo act,CHT block,MEKK3 PB1 HTS,Mot1-301 SUMO,MEKK2 WT-MEK5,MEKK2mut PB1 HTS,Yeast Mot1 SUMO
O=C(Nc1ccc(Cl)cc1)C1=Cc2ccccc2OC1,i,i,i,593.8,i,i,i
Cc1cnc(-c2nnc(N(C)C(=O)C3CCCO3)s2)cn1 (stereo not drawn),i,i,i,i,i,i,nt
CCOC(=O)c1c(C)[nH]c(C(=O)COC(=O)c2ccncc2)c1C,i,i,i,+,i,i,i
CCOc1ccc(N(CC(=O)NC2CCC(C)CC2)S(=O)(=O)c2c(C)noc2C)cc1 (stereo not drawn),i,i,i,461,i,i,i
c1ccc(-c2nnc(CN3CCCCC3)o2)cc1,i,i,i,i,i,i,nt
CC1CCN(CCCCOc2cccc(Br)c2)CC1,i,i,i,373,i,i,i
COc1ccc(N2CCN(C(c3cccs3)C(C)NS(C)(=O)=O)CC2)cc1 (stereo not drawn),i,i,i,379,i,i,i
COc1cc(C(=O)Nc2sc3c(c2C(=O)O)CCC(C)C3)cc(OC)c1OC (stereo not drawn),i,i,i,438.0,i,i,i
Cc1[nH]nc2c1C(c1cccs1)C1=C(CC(C)(C)CC1=O)N2 (stereo not drawn),i,i,i,662,i,i,i
CCN1C(=S)N[C@@H](CCc2ccccc2)C(C(=O)OC)=C1C,i,i,i,+,i,i,i
Cc1nn(S(=O)(=O)c2cccs2)c(C)c1Sc1ccc([N+](=O)[O-])cc1,i,i,i,i,i,i,nt
O=C(CN1C(=O)NC(Cc2ccccc2)C1=O)Nc1ccccc1OC(F)F (stereo not drawn),i,i,nt,i,nt,nt,nt
COc1ccc2sc(-c3ccc(S(C)(=O)=O)cc3)c(-c3ccc(SC)cc3)c2c1,nt,nt,nt,i,nt,nt,nt
CN(C)CCNC(=O)c1onc(CSc2ccc(F)c(F)c2)c1C(=O)NCCN(C)C,i,i,i,578,i,i,i
O=C(CSc1nnc(COc2ccccc2Cl)o1)NC(=O)NC1CCCC1,i,i,i,392,i,i,i
CC1(C)C(C=C(Cl)Cl)C1C(=O)OCc1cccc(Oc2ccccc2)c1 (stereo not drawn),i,i,nt,463,nt,nt,i
Cc1sc2ncnc(NC3CCN(Cc4ccccc4)CC3)c2c1C,i,i,i,i,i,i,nt
CCn1ncc(Br)c1C(=O)Nc1ccc(OC(F)(F)F)cc1,i,i,i,451,i,i,i
CN(C)S(=O)(=O)N1CCc2ccccc2C1,i,i,i,+,i,i,i
COc1ccc(C(C)=O)cc1CN(c1ccccc1OC)S(=O)(=O)c1cccs1,i,i,i,370,i,i,i
CCN(CC)CC(=O)Nc1ccc(Oc2ccc(NC(=O)CN(CC)CC)cc2)cc1,i,i,i,371,i,i,i
C=CCn1c(CCC)nc2ccccc21,i,i,i,634,i,i,i
COC(=O)c1cccc(NC(=O)CN(c2ccc3c(c2)OCO3)S(C)(=O)=O)c1C,i,i,i,+,i,i,i
CC1(C)Cc2c(cnn2-c2ccc(F)cc2)C(NC(=O)CCCN2CCCCC2=O)C1 (stereo not drawn),i,i,i,523.1,i,i,i
CCOC(=O)c1cc2c(ccn2-c2ccc(F)cc2)n1CC(=O)N1CCN(C(=O)c2ccco2)CC1,i,i,i,378,i,i,i
CCC(=O)Nc1sc(Cc2ccc3c(c2)OCO3)c(C)c1C(N)=O,i,i,i,i,i,i,nt
Cc1cccc(NC(=O)COC(=O)CCc2ccc(S(=O)(=O)N3CCOCC3)cc2)c1C,i,i,i,i,i,i,nt
CCc1ccc(OCC(=O)NC(=S)Nc2ccc(C(C)=O)cc2)c(Br)c1,i,i,nt,i,nt,nt,nt
CC1(C)CC(=O)C2=C(C1)Oc1ncn(CCO)c(=N)c1C2c1ccccc1 (stereo not drawn),i,i,i,543,i,i,i
N#Cc1ccc(OCC(=O)OCC(=O)NC2CC2)cc1,nt,nt,nt,i,nt,nt,nt

# Source: PubChem BioAssay
